Our source for the binding signal values is PMC7862700, “An all-to-all approach to the identification of sequence-specific readers for epigenetic DNA modifications on cytosine”.

What all share (assay): DAPPL (digital affinity profiling via proximity ligation, sequencing); 10 mM Tris-HCl pH 7.5, 50 mM NaCl, 1 mM DTT, 4% glycerol, room temperature, 30 min; GST-TFs on glutathione beads, 16-mer random dsDNA library, 0.1% formaldehyde crosslink after washing; high values mean tight binding
Holding throughout (settings): protein: recombinant; tags: N-terminal GST; dsDNA, one strand shown

The target in one assay is T1, FLI1 (Homo sapiens, UniProt Q01543 1-452).
T1 sequence: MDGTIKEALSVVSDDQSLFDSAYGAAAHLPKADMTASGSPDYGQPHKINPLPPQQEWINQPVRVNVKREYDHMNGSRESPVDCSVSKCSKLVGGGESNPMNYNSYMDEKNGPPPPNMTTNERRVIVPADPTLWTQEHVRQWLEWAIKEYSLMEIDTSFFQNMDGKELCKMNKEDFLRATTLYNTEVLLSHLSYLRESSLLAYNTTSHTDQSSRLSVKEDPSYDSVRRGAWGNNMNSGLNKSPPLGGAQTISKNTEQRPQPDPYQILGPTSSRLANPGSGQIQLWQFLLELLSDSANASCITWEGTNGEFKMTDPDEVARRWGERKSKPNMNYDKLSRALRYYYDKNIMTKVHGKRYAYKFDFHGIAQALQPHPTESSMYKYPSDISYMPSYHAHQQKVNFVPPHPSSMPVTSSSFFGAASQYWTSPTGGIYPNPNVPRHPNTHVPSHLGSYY
Summed up:
(§1)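 After expression in yeast as GST fusions, human transcription factors were bound to glutathione beads, DNA-barcoded and mixed with a tag-only sample. The pools were incubated with 200 nmole of a 16-mer random double-stranded DNA library in Tris/NaCl/DTT/glycerol buffer (30 min, room temperature), washed and crosslinked with 0.1% formaldehyde. Proximity ligation with BsaI/T4 ligase ran for 1 h at 37 °C, before PCR amplification and sequencing on an Illumina NextSeq500. Binding signal is a hexamer's read frequency for a factor divided by its frequency for the tag-only sample.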

The target of another assay is T2, ELK1 (Homo sapiens, UniProt P19419 1-428).
T2 sequence: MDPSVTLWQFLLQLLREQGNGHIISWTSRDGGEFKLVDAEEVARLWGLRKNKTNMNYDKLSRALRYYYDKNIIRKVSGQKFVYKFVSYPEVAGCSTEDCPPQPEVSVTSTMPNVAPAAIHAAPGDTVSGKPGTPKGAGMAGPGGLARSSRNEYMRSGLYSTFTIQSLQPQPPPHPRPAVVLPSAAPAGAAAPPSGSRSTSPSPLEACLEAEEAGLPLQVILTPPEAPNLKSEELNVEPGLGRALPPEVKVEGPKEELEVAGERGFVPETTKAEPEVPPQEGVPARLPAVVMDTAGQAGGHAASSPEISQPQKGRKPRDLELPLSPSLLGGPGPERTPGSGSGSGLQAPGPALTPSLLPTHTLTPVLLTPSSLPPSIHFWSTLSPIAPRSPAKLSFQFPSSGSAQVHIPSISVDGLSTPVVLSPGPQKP
Summed up:
as §1

The next assay deals with T3, GABPA (Homo sapiens, UniProt Q06546 1-454).
T3 sequence: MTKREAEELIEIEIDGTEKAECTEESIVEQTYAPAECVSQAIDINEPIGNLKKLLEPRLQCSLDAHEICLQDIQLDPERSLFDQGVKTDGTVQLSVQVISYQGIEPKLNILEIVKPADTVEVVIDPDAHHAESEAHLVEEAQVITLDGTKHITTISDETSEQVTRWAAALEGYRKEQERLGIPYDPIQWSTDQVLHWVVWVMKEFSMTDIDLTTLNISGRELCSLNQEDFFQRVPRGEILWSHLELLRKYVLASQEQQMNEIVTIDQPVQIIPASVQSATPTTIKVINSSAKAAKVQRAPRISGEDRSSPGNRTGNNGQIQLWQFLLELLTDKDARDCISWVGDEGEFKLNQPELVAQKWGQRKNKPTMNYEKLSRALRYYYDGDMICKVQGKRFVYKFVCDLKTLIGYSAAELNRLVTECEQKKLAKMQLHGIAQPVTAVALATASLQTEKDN
In short, it runs like this: as §1

Another assay concerns the target T4, ERG (Homo sapiens, UniProt P11308 1-479).
T4 sequence: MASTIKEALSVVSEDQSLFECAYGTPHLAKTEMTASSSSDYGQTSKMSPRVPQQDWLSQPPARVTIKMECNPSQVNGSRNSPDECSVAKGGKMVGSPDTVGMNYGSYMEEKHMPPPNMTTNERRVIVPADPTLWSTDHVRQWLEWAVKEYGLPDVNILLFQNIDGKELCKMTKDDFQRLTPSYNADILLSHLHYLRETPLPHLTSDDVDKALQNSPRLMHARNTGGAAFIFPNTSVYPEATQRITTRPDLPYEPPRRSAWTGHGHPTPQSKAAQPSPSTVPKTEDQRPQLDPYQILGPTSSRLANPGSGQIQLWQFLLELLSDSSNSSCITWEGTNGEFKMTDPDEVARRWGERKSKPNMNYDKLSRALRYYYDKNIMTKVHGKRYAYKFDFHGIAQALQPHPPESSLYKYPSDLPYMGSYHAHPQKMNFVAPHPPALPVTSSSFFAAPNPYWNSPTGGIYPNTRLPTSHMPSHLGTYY
Summed up:
as §1

For another assay, the target named is ELF1 (Homo sapiens, UniProt P32519 1-619). In short, it runs like this: as §1
Another assay deals with T5, EHF (Homo sapiens, UniProt Q9NZC4 1-300).
T5 sequence: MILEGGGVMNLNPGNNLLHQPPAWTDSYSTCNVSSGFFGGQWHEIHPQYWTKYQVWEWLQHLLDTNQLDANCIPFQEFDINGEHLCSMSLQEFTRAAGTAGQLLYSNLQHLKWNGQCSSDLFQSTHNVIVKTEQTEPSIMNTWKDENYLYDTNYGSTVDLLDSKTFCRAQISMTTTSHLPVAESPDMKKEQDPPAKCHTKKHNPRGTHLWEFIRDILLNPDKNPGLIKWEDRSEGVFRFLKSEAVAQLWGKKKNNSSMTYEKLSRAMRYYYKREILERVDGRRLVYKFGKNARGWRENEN
Summed up: as §1

Another assay deals with SPIB (Homo sapiens, UniProt Q01892 1-262). In short, it runs like this: as §1
The target of another assay is T6, FEV (Homo sapiens, UniProt Q99581 1-238).
T6 sequence: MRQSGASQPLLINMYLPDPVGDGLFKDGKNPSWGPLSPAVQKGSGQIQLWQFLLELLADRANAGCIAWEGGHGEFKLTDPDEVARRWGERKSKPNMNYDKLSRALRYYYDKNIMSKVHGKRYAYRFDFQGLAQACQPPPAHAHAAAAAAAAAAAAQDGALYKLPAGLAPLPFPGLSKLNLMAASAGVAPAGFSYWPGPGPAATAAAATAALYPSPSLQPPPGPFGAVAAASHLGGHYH
In short, it runs like this:
as §1

Another assay has as its target ETV5 (Homo sapiens, UniProt P41161 1-510). Summed up:
as §1

The next assay deals with T7, SPIC (Homo sapiens, UniProt Q8N5J4 1-248).
T7 sequence: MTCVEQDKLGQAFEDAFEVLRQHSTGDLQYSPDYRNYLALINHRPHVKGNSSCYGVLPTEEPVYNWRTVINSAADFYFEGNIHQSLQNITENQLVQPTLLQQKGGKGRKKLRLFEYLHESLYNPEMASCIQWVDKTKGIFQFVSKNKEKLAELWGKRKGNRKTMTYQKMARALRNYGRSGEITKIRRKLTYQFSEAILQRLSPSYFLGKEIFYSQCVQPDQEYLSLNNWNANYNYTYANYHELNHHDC
In short, it runs like this:
as §1

For a further assay, the target named is ELF4 (Homo sapiens, UniProt Q99607 1-663). Summed up: as §1
A further assay has as its target T8, ERF (Homo sapiens, UniProt P50548 1-548).
T8 sequence: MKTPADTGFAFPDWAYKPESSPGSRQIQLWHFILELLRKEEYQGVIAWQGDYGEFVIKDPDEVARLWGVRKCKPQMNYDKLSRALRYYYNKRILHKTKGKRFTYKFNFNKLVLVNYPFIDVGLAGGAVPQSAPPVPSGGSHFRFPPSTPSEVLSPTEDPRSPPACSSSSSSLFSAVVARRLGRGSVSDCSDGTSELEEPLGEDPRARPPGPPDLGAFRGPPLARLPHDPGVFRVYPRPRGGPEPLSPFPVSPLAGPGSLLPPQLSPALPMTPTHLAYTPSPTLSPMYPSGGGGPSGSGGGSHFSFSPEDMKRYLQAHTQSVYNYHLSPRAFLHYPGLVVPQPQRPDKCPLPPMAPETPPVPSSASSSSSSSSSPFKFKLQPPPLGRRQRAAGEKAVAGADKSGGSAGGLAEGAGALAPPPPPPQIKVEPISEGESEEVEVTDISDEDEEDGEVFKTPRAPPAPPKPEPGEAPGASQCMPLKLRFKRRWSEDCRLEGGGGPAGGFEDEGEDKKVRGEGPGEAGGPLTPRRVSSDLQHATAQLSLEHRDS
In short, it runs like this:
as §1

A further assay addresses T9, ETS2 (Homo sapiens, UniProt P15036 1-469).
T9 sequence: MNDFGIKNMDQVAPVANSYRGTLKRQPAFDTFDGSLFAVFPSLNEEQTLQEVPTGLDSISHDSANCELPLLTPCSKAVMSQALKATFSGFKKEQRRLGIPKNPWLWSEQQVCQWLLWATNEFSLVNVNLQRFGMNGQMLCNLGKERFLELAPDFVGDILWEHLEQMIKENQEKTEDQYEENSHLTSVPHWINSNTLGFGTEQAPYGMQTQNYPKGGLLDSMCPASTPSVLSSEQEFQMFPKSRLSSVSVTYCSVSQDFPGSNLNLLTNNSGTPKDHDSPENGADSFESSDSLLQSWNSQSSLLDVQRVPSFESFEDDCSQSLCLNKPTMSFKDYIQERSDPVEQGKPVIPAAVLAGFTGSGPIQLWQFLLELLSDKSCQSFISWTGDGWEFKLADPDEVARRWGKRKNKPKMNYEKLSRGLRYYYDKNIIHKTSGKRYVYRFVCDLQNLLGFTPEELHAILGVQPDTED
In short, it runs like this: as §1

In the next assay the target is T10, ELF5 (Homo sapiens, UniProt Q9UKW6-2 1-255).
T10 sequence: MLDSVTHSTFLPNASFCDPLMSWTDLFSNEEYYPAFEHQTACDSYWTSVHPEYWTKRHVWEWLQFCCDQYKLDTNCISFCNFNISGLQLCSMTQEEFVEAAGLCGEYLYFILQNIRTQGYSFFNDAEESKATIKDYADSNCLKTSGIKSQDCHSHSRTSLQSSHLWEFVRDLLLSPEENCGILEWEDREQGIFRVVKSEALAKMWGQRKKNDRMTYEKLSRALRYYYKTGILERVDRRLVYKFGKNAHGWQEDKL
In short, it runs like this:
as §1

In another assay the target is T11, ETV3 (Homo sapiens, UniProt P41162-2 1-143).
T11 sequence: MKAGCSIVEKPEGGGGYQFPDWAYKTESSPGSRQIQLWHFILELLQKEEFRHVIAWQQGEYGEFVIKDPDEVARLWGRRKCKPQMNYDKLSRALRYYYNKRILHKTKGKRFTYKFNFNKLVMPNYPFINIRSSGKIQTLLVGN
In short, it runs like this: as §1

The target of the next assay is ETV6 (Homo sapiens, UniProt P41212 1-452). Summed up: as §1
ETV6, sequence (P41212 whole entry): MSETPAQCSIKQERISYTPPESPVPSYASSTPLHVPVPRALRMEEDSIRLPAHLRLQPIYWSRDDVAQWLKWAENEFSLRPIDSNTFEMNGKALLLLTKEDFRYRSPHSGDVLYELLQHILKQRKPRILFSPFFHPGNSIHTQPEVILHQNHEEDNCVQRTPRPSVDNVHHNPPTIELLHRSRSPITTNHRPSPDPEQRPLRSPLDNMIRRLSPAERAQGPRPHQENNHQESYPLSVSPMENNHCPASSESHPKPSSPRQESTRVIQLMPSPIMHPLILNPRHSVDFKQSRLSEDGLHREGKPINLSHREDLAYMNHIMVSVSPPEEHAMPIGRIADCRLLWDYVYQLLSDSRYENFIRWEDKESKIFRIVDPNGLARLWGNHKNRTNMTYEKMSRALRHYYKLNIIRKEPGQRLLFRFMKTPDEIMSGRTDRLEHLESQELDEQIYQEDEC

SPIB, sequence (Q01892 whole entry): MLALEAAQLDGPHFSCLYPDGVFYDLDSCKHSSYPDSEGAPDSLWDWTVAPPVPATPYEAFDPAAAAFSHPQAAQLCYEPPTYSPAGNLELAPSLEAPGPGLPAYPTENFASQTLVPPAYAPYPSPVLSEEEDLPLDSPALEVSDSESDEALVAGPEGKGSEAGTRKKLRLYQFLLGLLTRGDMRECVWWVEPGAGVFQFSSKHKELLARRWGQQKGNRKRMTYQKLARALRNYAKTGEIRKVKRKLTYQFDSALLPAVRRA
ELF4, sequence (Q99607 whole entry): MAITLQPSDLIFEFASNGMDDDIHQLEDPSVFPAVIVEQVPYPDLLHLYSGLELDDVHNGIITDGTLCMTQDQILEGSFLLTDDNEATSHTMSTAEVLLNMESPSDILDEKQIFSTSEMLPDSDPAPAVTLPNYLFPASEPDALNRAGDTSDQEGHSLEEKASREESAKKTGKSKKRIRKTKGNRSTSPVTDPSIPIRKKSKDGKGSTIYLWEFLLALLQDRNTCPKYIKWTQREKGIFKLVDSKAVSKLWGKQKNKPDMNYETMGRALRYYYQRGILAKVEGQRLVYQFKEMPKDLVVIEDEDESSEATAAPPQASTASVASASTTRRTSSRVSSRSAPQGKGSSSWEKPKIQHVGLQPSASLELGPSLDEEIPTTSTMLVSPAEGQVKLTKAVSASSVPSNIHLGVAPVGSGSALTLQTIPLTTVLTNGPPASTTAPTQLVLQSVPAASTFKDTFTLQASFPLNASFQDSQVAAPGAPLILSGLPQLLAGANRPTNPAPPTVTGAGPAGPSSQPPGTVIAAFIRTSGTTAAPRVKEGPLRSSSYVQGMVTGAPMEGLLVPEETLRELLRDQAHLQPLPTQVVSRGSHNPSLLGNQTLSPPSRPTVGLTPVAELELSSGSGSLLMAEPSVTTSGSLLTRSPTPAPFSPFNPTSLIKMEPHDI
ELF1, sequence (P32519 whole entry): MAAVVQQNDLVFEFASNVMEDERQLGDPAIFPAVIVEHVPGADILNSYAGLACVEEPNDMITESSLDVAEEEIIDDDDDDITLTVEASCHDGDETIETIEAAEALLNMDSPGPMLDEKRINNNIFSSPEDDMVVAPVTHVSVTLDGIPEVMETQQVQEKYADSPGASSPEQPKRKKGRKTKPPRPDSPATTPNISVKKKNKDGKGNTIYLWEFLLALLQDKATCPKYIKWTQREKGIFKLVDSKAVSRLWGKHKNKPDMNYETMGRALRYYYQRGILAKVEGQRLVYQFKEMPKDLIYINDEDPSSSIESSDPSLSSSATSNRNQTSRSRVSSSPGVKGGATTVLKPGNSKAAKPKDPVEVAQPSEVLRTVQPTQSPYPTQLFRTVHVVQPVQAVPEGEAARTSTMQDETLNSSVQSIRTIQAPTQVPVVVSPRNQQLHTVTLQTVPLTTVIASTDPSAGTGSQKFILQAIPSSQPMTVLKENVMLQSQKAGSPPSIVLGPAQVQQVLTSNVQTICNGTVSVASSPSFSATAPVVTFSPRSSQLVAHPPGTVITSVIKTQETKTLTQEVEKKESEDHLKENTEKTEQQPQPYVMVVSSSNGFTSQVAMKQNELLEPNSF
ETV5, sequence (P41161 whole entry): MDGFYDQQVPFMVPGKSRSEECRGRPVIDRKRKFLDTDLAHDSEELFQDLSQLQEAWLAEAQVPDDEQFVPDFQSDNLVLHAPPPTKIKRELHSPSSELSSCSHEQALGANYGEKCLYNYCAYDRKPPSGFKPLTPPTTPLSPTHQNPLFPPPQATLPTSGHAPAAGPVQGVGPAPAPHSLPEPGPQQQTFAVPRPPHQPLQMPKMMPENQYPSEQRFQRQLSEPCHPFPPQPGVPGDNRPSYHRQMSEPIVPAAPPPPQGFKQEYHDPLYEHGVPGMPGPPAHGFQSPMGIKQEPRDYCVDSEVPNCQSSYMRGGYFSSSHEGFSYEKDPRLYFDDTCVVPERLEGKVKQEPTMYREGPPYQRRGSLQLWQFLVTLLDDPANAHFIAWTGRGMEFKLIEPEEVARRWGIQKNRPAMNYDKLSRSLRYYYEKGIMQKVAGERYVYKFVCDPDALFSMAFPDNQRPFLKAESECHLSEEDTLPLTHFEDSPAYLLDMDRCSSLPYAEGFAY

In the case of AGCAAC, the binding signal was 1 fold enrichment (6-mer frequency, TF over GST control) in the assay with FLI1; 1.03 fold enrichment (6-mer frequency, TF over GST control) with ELK1; 1.06 fold enrichment (6-mer frequency, TF over GST control) with GABPA; 1.06 fold enrichment (6-mer frequency, TF over GST control) with ERG; 1.08 fold enrichment (6-mer frequency, TF over GST control) in the assay with ELF1; 1.15 fold enrichment (6-mer frequency, TF over GST control) with EHF. Further, the binding signal is 1.08 fold enrichment (6-mer frequency, TF over GST control) with SPIB; 1.08 fold enrichment (6-mer frequency, TF over GST control) in the assay with FEV; 1.06 fold enrichment (6-mer frequency, TF over GST control) with ETV5; 1.11 fold enrichment (6-mer frequency, TF over GST control) with SPIC; 1.1 fold enrichment (6-mer frequency, TF over GST control) with ELF4; 1.11 fold enrichment (6-mer frequency, TF over GST control) with ERF. In addition, the binding signal is 1.11 fold enrichment (6-mer frequency, TF over GST control) with ETS2; 1.07 fold enrichment (6-mer frequency, TF over GST control) in the assay with ELF5; 1.04 fold enrichment (6-mer frequency, TF over GST control) with ETV3; 1.06 fold enrichment (6-mer frequency, TF over GST control) in the assay with ETV6.
